About 1,400 (4.5%) of roughly 31,000 sequences were called active. Only a selection was taken, and actives are over-represented in it overall. Unmarked numbers belong to inactive results.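 The calls were made as follows: active = median seed-adjusted z-score above 1 or below -1; inactive = the rest.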
Experiment: Novel Modifiers of Survival Motor Neuron (SMN) Protein: Gene Identification via Genome-wide siRNA Screen
Details: HEK293T SMN2-luciferase reporter, siRNA knockdown, 72 h; actives lie on both sides
From the text: Spinal muscular atrophy (SMA) is the most common neuromuscular autosomal recessive disorder and one of the leading genetic causes of infant death. SMA results from mutations inducing loss of function or deletion in the survival of motor neuron-1 gene (SMN1), leading to deficiency of the survival motor neuron (SMN) protein. Although a second nearly identical gene, SMN2, is retained in humans, its expression primarily produces an aberrantly spliced isoform that is largely unstable and quickly degraded. We performed a genome-wide RNAi screen using a cell-based reporter assay to identify genes and pathways that modulate SMN protein stability. The screen identified over 200 genes that led to the greatest increase or decrease in luciferase expression.
Using HEK293T cells stably expressing a luciferase reporter that combines the promoter and splicing based cassettes in tandem with the major portion of the native SMN2 cDNA with luciferase, we performed a genome-wide RNAi screen to identify modulators of SMN protein levels. Luciferase is expressed when full-length SMN protein is generated with luminescence signal proportional to SMN protein levels. Our luciferase-based reporter assay was used to screen Ambion Silencer Select Human Druggable Genome siRNA library (10418 genes, 3 unique siRNAs per gene) using lipid-based reverse transfection.
Briefly, 1 pmol of each siRNA was spotted to a well of a 384-well plate (Corning, Corning, NY) and 20 microL of serum-free DMEM containing […] of Lipofectamine RNAiMax (Life Technologies, Carlsbad, CA) was then added to each well. Transfected cells were maintained at 37 degrees C in 5% CO2 for 72 hours, 20 microL of ONE-Glo Reagent (Promega) was added to wells for luciferase quantification. Raw luminescence reads were normalized to Ambion(R) Silencer(R) Negative Control #2 siRNA, then log10 transformed. A robust statistical measure of median absolute deviation (MAD) to standardize siRNA activities from each screen. Common Seed Analysis was used to help prioritize clean hits as opposed to those appearing to arise from seed based off-target effects. Candidate modulators were defined as the genes having a MAD score greater than 1.0 or less than -1.0.

| Sequence | median seed-adjusted z-score |
| --- | --- |
| UGAGCGAGUUGAUUUCACATT against ATF5 | 0.233 |
| GAAUGCAUGUGAUCACCUATT against SF3B14 | -1.26 (active) |
| GCAGAGCAAUGGGAGAGAATT against EPHB4 | -0.143 |
| GGGAAACGAUAUUCAUACATT against ADAMTS19 | -0.39 |
| CCAGAUAUGGUAUCCCAAUTT against ZNF227 | 0.0194 |
| CGGUAUAAUCGGAAUCGGATT against MKI67IP | 0.426 |
| UCACUAUCAGUACCCAUUATT against CHRNB1 | 0.16 |
| GCUCCAGUCUCACUAAACATT against ZNF552 | 0.437 |
| GAAUUGACAAUCUCAUAGATT against MCCC2 | -0.0566 |
| GAGGGACUAUUUCACGAAATT against PARD3B | 0.306 |
| GCUCCAUCCUUAUUCAACATT against ZIK1 | -0.0627 |
| GCCCAUUGGAUAUCAGUAUTT against STRADB | 0.21 |
| AUGUCACGCUGGUGCCCUATT against IFI30 | 0.401 |
| CUUGGACACUGAAAACGCATT against ITGAM | -1.56 (active) |
| ACACCAGGGUUGUCUACAATT against LCAT | 0.526 |
| GCUUUAUGUGGGCUCAUUATT against RBM39 | -1.82 (active) |
| CAGAGAAACGAGUCUUUAATT against ST6GALNAC5 | -0.0321 |
| GAAGUUCUCUUUACAACCATT against RFX2 | 0.271 |
| CAACAAGUGUCUAAAUGUUTT against GNG11 | 0.00609 |
| CGAUUAGUGUCAAAGGCUUTT against MMP7 | 0.0315 |
| GCGUGAUCCUUGCCUCUAATT against GDPD4 | 0.0109 |
| UCUCUACAACAAAAUUUAATT against POLR2L | -1.19 (active) |
| CAAGCUCUUUGGUCAAGAATT against SNX4 | -0.144 |

| Sequence | median seed-adjusted z-score |
| --- | --- |
| CCUCAUGUCGGGCAUCUUATT against EGR4 | 0 |
| GCUUCUUAGCUGAGGAAAATT against RDH11 | -0.241 |
| GGACGAGAAUGGGAAGAUUTT against ARD1A | -1.05 (active) |
| CAAGCCCUCUGAAACAGUUTT against ADRA1A | -1.06 (active) |
| GGGAAUAUCUCUUCCGACATT against ACTL7A | 1.1 (active) |
| CCUUGAUCAUCGACAUUCUTT against GIT1 | -0.307 |
| CAAUCCUGACUCAAACUAATT against RAG2 | 0.138 |
| GCCUACAAGCAGAUUCAAATT against PTRH2 | 0.0467 |
| GCGACUUUCUUGGUUUGCATT against SNX2 | -0.569 |
| GCCUUGUAAAAAUCAACUUTT against ZNF528 | -0.0746 |
| GGAGGGCAUUGUCACUAAATT against MCM3 | 0.339 |
| GCAAAGGCACUGAAUCGAATT against MAP4K5 | -0.309 |
| CUGCCGAACUUUUAAACAATT against MCHR2 | -0.658 |
| CAGCGUAUUUGAGAAUUUATT against ATRX | -0.158 |
| CUACUUCCGCAACCAGCUATT against UNC119 | 0.171 |
| GGGUUUAACUUUCAGAGAUTT against VN2R1P | -0.25 |
| GCAAUUGUCUGAUUAAUCATT against MB | 0.504 |
| CGUUGUUUUUGAGCACGUUTT against LMBR1 | 0.236 |
| GCCGUUACCAUGGAACUUUTT against GSPT2 | 0.846 |
| CCCUGUUAGUAACGGCAAATT against OBFC2B | -0.061 |
| GAAUUUGUUCAUUAUCGUATT against UBE3A | 0.0949 |
| GGUGGAGACAUUUACAUCUTT against CREB3L1 | 0.708 |
| CCAGCUGCCUACAAAGACATT against CLDN14 | -0.456 |

| Sequence | median seed-adjusted z-score |
| --- | --- |
| CCACGUGAUAAAUCAAGAATT against PRPF4B | -2.29 (active) |
| CGAGAUAACUACUGCCGAUTT against PCOLCE2 | -1.15 (active) |
| GGAGAUAGCUUUGCCUAUATT against RBM15B | -0.183 |
| GAUCGUCUGCUGAAUACAATT against NASP | 0.133 |
| CUUGGAUGAUGGCAAGACATT against TCEB2 | 1.28 (active) |
| GAGUAUCCAUCGGUAUCUATT against ZBTB11 | -0.105 |
| GAAUGGAUUCUGACCUUAUTT against MTO1 | -0.0252 |
| GUGAUAAAGUGAUAAGAUUTT against CPA6 | 0.343 |
| GCAGAUGACUACAACUUUATT against E2F5 | -0.628 |
| GGACGGUACUACAGUGUAATT against HDAC8 | 0.835 |
| GCCUGACAGUGGUAUACAATT against COPZ1 | -1.02 (active) |
| GGAUAGUUUUUCGAAUUAATT against MYO9A | -0.567 |
| GCUCUAAACCAGAACGGGATT against ARAP3 | -0.00876 |
| AAUAUUUGCUGUUCGUCAATT against MOCS2 | 0.0327 |
| CAAGAGAUAUCAUCGAUUATT against ZRANB3 | 0.0516 |
| GGAUUGAAGAUACUACAAATT against THOC1 | -3.04 (active) |
| CCACAGUUCCUGUCAUGUUTT against ACMSD | 0 |
| GCCUCACCUCAAUUGCAAATT against ANP32D | -0.714 |
| CUAUGACCCUUACCCGUAUTT against FMOD | -1.32 (active) |
| GGAUAGAGGUUUCCAGUUUTT against CNBP | -1.14 (active) |
| CAGGUGAUGUGAUAUCAUATT against VGLL2 | -0.0234 |
| CCAGGAGCGAUAACAGUAATT against DAZAP1 | 0 |
| GUCUCGCUGUGAUAGAUCATT against ELN | -0.149 |

— PubChem BioAssay AID1347426 (Functional Genomics Laboratory (NCATS/FGL), 2020)
